High-throughput results: PubChem BioAssay, National Center for Advancing Translational Sciences (NCATS)
Most compounds without a hit are left out; they make up all but 3.2% or so of the library.
PNC assembly inh – perinucleolar compartment assembly inhibition | AID 2417 | hit rate 3.1% among 140,000 | PC3M PTB-GFP, PNC prevalence imaging, 16 h; active compounds read low | activity change (PNC), negative = inhibition, % at 10 µM;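 active = readout at or below -70, meaning at least 70% loss of cells showing the perinucleolar compartment, a nuclear body marking cancer cells; inconclusive = readout between -30 and a set limit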;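 also: plate controls were DMSO wells for no effect and camptothecin positive control wells for full effect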
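Compounds are pinned in duplicate onto adhered PC3M cells stably expressing GFP-tagged PTB and incubated 16 h at 37 C. Cells are then fixed, nuclei stained with Hoechst, and PNC-positive cells counted.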
15-hLO-2 inh – blocks human 15-lipoxygenase 2 activity; AID 881; Potency, µM (highest dose often 57.1 µM), inactives show top-dose activity change, negative = inhibition, most hits filed as inhibitors; purified 15hLO-2, xylenol orange hydroperoxide absorbance; hit rate 0.56% among 110,000; O15296; also: potency is read from the fitted curve at half-maximal effect; nearly all actives have a fitted effect of over 60% in size
Target sequence (O15296 whole entry, looked up): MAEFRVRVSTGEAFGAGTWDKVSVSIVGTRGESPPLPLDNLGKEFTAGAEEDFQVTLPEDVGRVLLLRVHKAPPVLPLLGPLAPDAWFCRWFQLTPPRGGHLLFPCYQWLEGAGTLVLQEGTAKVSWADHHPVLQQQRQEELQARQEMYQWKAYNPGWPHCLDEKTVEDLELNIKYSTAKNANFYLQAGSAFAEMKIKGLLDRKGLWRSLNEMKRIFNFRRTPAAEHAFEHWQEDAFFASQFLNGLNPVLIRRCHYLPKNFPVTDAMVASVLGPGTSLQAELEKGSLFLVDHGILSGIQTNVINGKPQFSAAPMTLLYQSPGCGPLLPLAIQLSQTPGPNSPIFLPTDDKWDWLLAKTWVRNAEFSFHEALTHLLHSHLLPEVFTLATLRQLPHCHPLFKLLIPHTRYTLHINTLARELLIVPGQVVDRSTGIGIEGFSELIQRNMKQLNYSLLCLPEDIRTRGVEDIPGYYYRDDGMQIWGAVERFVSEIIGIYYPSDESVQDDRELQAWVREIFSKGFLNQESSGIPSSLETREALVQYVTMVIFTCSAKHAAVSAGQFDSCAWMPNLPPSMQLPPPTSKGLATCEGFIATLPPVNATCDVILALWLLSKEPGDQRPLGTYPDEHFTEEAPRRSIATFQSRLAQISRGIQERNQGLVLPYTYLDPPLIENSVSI
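Read-out: hydroperoxide product oxidises ferrous iron, measured as xylenol orange complex via the 573-to-405 nm absorbance ratio after 30 min. Reaction: 50 nM enzyme, 15 min compound preincubation, 45 uM arachidonic acid, 90 min RT, Hepes pH 7.5 with Triton X-100.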
12-hLO inh – inhibitors of human 12-lipoxygenase (ALOX12) | P18054 | purified 12-hLO, xylenol orange hydroperoxide absorbance | Potency, µM (highest dose often 57.1 µM), without a hit: top-dose activity change, negative = inhibition, most hits filed as inhibitors | hit rate 0.12% among 150,000 | AID 1452; also: potency is read from the fitted curve at half-maximal effect; nearly all actives have a fitted effect of over 55% in size
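Hydroperoxide formation by human 12-lipoxygenase from 40 uM arachidonic acid was followed colorimetrically via ferric-xylenol orange complex, using the 573/405 nm absorbance ratio. Enzyme concentration was 150 nM, with 30 min reaction at room temperature.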
Numbers without * were called inactive; ? = inconclusive; nt = no result shown; [ ] = remark or other dose. Unless noted, calls follow the shape of the dose curve; as a rule, active = well fitted curve in the direction sought with a large enough effect; inconclusive = small, poorly fitted or top-dose-only effect, or another doubt; inactive = no such curve, though single readings can be large; an effect the other way counts as inactive or inconclusive. Unless noted, % is scaled to controls: 0 for no effect and ±100 for the full control effect.

SMILES	PNC assembly inh	15-hLO-2 inh	12-hLO inh
CCOC(=O)Cn1nnc(-c2ccccc2)n1	-100*	nt	3%
O=C(NCc1ccco1)c1csc(Nc2ccccc2Cl)n1	-117*	-4%	-3%
CCn1cc(/C=C/C(=O)NCc2c(C)nn(C)c2C)cn1	-16	7%	-1%
COC(=O)CSc1nc(C)cc(C(F)(F)F)c1C#N	74	-5%	4%
CC[C@H](CO)NCCN[C@H](CC)CO	-115*	nt	-1%
COC(=O)C1=C(C(=O)OC)[C@@H]2N(C)c3ccc(OC)cc3[C@@]23C[C@@H](C(=O)OC)N(S(=O)(=O)c2ccc(C(F)(F)F)cc2)C3=N1	nt	nt	-10%[11.4 µM]
CCN(CC)S(=O)(=O)c1cccc(NC(=O)COC(=O)CCC(=O)c2ccc(F)cc2)c1	-82*	nt	-3%
Cc1ccc(CSCCNC(=O)c2cccc([N+](=O)[O-])c2)cc1	?	nt	-5%
CCOC(=O)N/N=C/c1c(C)nn(-c2ccccc2Cl)c1Cl	-9	nt	-2%
COCCn1c(SCC#N)nnc1-c1ccc(OC)cc1	-100*	nt	-9%
O=C1C=C(c2ccccc2)OC(=O)C1C(=O)c1ccccc1 (stereo unspecified)	-100*	nt	-10%
FC(F)(F)c1ccccc1-c1nc(NC2CCNCC2)c2ccccc2n1	nt	34%	nt
CCCn1c(=O)c(C(=O)NNS(=O)(=O)c2ccc(Cl)cc2)c(O)c2ccccc21	12	nt	-16%
O=C(NCC(c1ccco1)N1CCCC1)c1ccc(Cl)cc1 (stereo unspecified)	48	9%	8%
O=C(NC1CCCCC1)c1ccc(Cc2nc3ccccc3[nH]2)cc1	nt	nt	-3%
Cc1c2cc[n+](CCN3CCCCC3)cc2c(C)c2c1[nH]c1ccc(O)cc12	nt	13%[11.4 µM]	8%[11.4 µM]
O=C1c2ccccc2C(=O)N1CCCCN(C(=O)c1cc([N+](=O)[O-])ccc1Cl)c1ccc(Cl)cc1	?	nt	-1%
O=C1NC(NS(=O)(=O)c2ccccc2)(C(F)(F)F)C(=O)N1c1ccc(F)cc1 (stereo unspecified)	?	nt	-5%
C[N+](C)(C)[C@@H](C1=CCCC1=O)c1ccccc1	nt	-12%[11.4 µM]	2%[11.4 µM]
Cc1ccc(-n2nc(CN3CCOCC3)c(-c3ccccc3)c2N)c(C)c1	11	nt	-4%
Cc1cc(C=O)c(C)n1-c1ccc(Oc2ccc([N+](=O)[O-])cn2)cc1	-118*	nt	1%
COc1ccc2c(=O)c(OC)c(-c3ccccc3)oc2c1	nt	0%	-13%
CC[C@H]1C(c2ccc(F)cc2)=NN(c2ccccc2)[C@@H]1CO	nt	-24%[0.0915 µM]	-9%[0.00818 µM]
COc1ccc(NC(=S)N(CCCN2CCCCC2)Cc2cccs2)cc1	-105*	nt	2%
O=C(NCc1ccccc1Cl)c1ccc2nc[nH]c2c1	-15	nt	2%
SMILES	PNC assembly inh	15-hLO-2 inh	12-hLO inh
COc1ccc(C(=O)/C=C2/c3ccccc3CC(C)(C)N2C)cc1OC	-3	nt	2%
CC(C)(CC(=O)Nc1ccccc1)C(=O)O	nt	13%[11.4 µM]	4%[11.4 µM]
COC1=C(N)C(=O)c2nc(-c3nc(C(=O)O)c(C)c(-c4ccc(OC)c(OC)c4O)c3N)ccc2C1=O	-115*	nt	-5%
O=C(N/N=C/c1c(Cl)cccc1Cl)c1ccccc1F	-84*	nt	2%
CSc1nc(Sc2ccccc2Cl)c2ccccc2n1	?	6%	-2%
COc1ccccc1-c1cc(Nc2ccn[nH]2)ncn1	nt	-5%	nt
CCCn1c(-c2ccc(F)cc2)nc2c(NCCCN(CCO)CCO)nc(C)nc21	nt	3%	-1%
O=c1[nH]c(NCCO)nc2c1C1(CCCCC1)Cc1ccccc1-2	28	-5%	-7%
CCNc1ncc2nc(-c3ccc(Cl)cc3)c(=O)n(C[C@H]3CCCO3)c2n1	nt	0%	nt
CCOc1ccc(C2=Nn3c(nnc3-c3ccccc3OC)SC2)cc1	-86*	9%	-8%
Cc1ccc(NC(=S)NCCc2c[nH]c3ccccc23)cc1	6	25µM*	?
O=C(/C=C/c1ccccc1)N1CCN(c2c(Cl)cccc2[N+](=O)[O-])CC1	?	nt	-2%
COc1ccc(N2CCN(C(=S)Nc3cccc(C)c3)CC2)cc1	-5	nt	-2%
Cc1nn(-c2ccccc2Cl)c(Cl)c1/C=N/Nc1nc2ccccc2s1	-83*	nt	0%
O=C(NC1CCCCC1)C1Cc2ccccc2CN1S(=O)(=O)c1ccc(F)cc1 (stereo unspecified)	-100*	nt	5%
C=CCOc1c(Br)cc(/C=N/O)cc1OCC	-109*	nt	-4%
N#Cc1cccc(N=Cc2c(O)ccc3ccccc23)c1	-9	nt	-3%
COc1ccc(C)cc1NC(=O)Cn1cnc2sc(C)c(S(=O)(=O)N3CCOCC3)c2c1=O	-100*	nt	-3%
CC(C)N(C(=O)CSc1nnnn1C1CCCC1)C(C)C	-16	-1%	0%
COC(=O)c1c(C)[nH]c(C(=O)C(C)Sc2nnc(-c3cc(OC)c(OC)c(OC)c3)o2)c1C (stereo unspecified)	-19	-13%	-2%
CCOc1ccc(OCCOCCNCCOC)cc1	34	nt	-4%
O=C(CSc1nc(O)cc(=O)n1-c1ccccc1)Nc1ccc2c3c(cccc13)CC2	16	nt	-24%
Nc1nnnn1CC(=O)OCc1cccc(Br)c1	-16	-2%	-3%
COC(=O)Nc1ccc(Oc2ccccc2)cc1	-93*	-4%	-3%
Cc1cccc(N2C(=O)c3cccc4c(N(C)CCO)ccc(c34)C2=O)c1	14	-7%	-6%
SMILES	PNC assembly inh	15-hLO-2 inh	12-hLO inh
O=[N+]([O-])c1cc(S(=O)(=O)N2CCCC2)ccc1N/N=C/c1cccnc1	70	nt	1%
Cc1sc2nc(SCC(=O)N3CCCCC3)[nH]c(=O)c2c1C	-18	nt	2%
Cn1c(N=NC(=O)c2ccccc2)c(O)c2ccccc21	-86*	nt	-1%
O=c1c(O)c(-c2ccc(O)c(O)c2)oc2ccccc12	nt	13µM*	?
CC(=O)OCC1OC(n2cnc3c(=O)[nH]cnc32)C(OC(C)=O)C1OC(C)=O (stereo unspecified)	nt	3%	0%
Cc1ccc(OCC(=O)Nc2nnn(C)n2)c(C)c1	-22	-1%	1%
Cc1ccc(C(=O)/C=C/Nc2cccc([N+](=O)[O-])c2)o1	-12	nt	-4%
Cc1cc(C)nc(SCc2ccc(C(=O)NNC(=O)Nc3cccc(Cl)c3)cc2)n1	-4	nt	-2%
CCOC(=O)N1CCN(c2cc3[nH]c(=S)[nH]c3cc2F)CC1	-91*	-22%	-4%
COc1ncc2nc(-c3cccs3)c(=O)n(C)c2n1	nt	-9%	nt
CC(=O)Oc1ccc2c(c1)Oc1cc(OC(C)=O)ccc1C21OC(=O)c2ccccc21	-100*	nt	-4%
Cc1nn(CCO)c2nc(-c3cccs3)cc(C(F)(F)F)c12	-11	nt	3%
Cc1ccc(C(=O)CSc2ncnc3sc4c(c23)CCC(C)C4)cc1 (stereo unspecified)	-119*	nt	0%
CCOc1cc(OCC)cc(C(=O)Nc2cccnc2)c1	-91*	-3%	-5%
